Screening data: PubChem, National Center for Advancing Translational Sciences (NCATS)
A selection: hits, their analogues and other compounds. The true share with any hit is near 9.4%.
FLuc modulator: firefly luciferase modulation, counter-screen for miR-21 project. P08659. purified FLuc, Km substrates, luminescence inhibition. Potency, µM (series often up to 57.5 µM), for inactives: top-dose activity change, negative = inhibition, most hits filed as inhibitors. 360,000 tested, 6.9% active. AID 588342;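 also: plate controls were vehicle for no effect and reference inhibitor for full effect; nearly all actives have a fitted effect of over 55% in size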
Target sequence (P08659 whole entry, looked up): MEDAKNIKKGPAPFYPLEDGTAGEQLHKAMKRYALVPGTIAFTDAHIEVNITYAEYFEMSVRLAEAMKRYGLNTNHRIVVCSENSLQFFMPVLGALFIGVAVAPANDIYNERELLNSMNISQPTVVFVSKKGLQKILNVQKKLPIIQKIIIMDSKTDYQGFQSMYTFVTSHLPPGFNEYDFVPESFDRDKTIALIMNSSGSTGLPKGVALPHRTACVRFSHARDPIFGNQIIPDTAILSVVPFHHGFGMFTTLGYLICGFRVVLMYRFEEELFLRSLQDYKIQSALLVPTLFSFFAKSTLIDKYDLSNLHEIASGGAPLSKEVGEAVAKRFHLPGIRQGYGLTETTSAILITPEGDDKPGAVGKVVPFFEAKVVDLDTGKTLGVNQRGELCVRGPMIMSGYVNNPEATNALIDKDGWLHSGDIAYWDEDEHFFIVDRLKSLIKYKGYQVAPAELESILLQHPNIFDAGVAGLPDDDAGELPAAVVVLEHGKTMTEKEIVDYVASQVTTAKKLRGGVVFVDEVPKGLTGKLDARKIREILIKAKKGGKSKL
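Purified P. pyralis luciferase (10nM final) with 10uM D-luciferin and 10uM ATP (Km levels) in 50mM Tris acetate pH 7.5, 10mM Mg acetate, 0.01% Tween-20, 0.05% BSA; qHTS 6-point titration, ~60 µM downward; luminescence read.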
SMN2 splice enh: increases expression of the SMN2 splice variant; HEK293 SMN2-luciferase splicing reporter, luminescence, 30-36 h; Potency, µM (top dose mostly 46.1 µM), inactives show at the top dose activity change, positive = activation, actives largely listed as activators; 210,000 tested, 2.8% active; also: % of control where 0% means no effect; nearly all actives have a fitted effect of over 55% in size
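qHTS luciferase splicing reporter: luminescence rises when SMN2 exon 7 is included in transfected HEK293 cells. Compound exposure lasted 30-36 h at 37C, with 4.5 mM final sodium butyrate as control, followed by a ONE-Glo read.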
ELG1 genotoxic: inducers of genotoxicity in HEK293T ELG1-luciferase cells; HEK293T ELG1-luciferase reporter, luminescence, 16 h; Potency, µM (highest dose often 46 µM), without a hit: top-dose activity change, positive = activation, actives largely listed as activators; 330,000 tested, 1.3% active; AID 504466; also: % of control where 0% means no effect; nearly all actives have a fitted effect of over 60% in size
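DMSO vehicle served as control against compound-treated ELG1-luciferase HEK293T cells; exposure lasted 16 hr at 37 °C and 5% CO2, followed by ONE-Glo luminescence detection after 30 min.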
NPC1 prom act: NPC1 promoter activation. Huh7 NPC1 promoter luciferase reporter, 24 h. Potency, µM (doses to about 9.22 µM), inactives show top-dose activation, hits mostly activators. 320,000 tested, 2.4% active. AID 485313; also: % of control where 0% means no effect; nearly all actives have a fitted effect of over 60% in size
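Luminescence from an NPC1 promoter-driven luciferase reporter in stably transfected Huh7 cells was measured after 24 h compound treatment at 37 °C, followed by 10 min ambient incubation with luciferase detection reagent.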
ELG1 DNA repair: blocks ELG1-dependent DNA repair in HEK293T cells | HEK293T ELG1-luciferase reporter, luminescence, 16 h; DNA damage induced by 5-fluorouridine | Potency, µM (doses to about 46.1 µM), for inactives: at the highest dose activity change, negative = inhibition, most hits filed as inhibitors | 330,000 tested, 2.3% active | AID 504467; also: % is scaled to controls: 0 for no effect and ±100 for the full control effect; nearly all actives have a fitted effect of over 55% in size
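Overnight (16 hr) co-exposure of 2,000 cells/well to 5-fluorouridine and compound at 37 °C preceded detection. Luciferase was quantified via ONE-Glo luminescence; loss of signal denotes inhibition.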
Rab9 prom act: Rab9 promoter activation; Huh7 Rab9 promoter-luciferase reporter, luminescence, 24 h; Potency, µM (doses to about 9.22 µM), for inactives: top-dose activation, negative = inhibition, hits mostly activators; 320,000 tested, 2.8% active; AID 485297; also: % of control where 0% means no effect; nearly all actives have a fitted effect of over 60% in size
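Using Huh7 cells stably transfected with Rab9 promoter–luciferase, compounds were incubated 24 h at 37 °C, 5% CO2; luciferase luminescence was read 10 min after reagent addition.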
An asterisk follows results filed as active; ? = inconclusive; . = no result shown; [ ] = dose if it differs, or a comment. Calls follow the shape of the dose curve; as a rule, active = well fitted curve in the direction sought with a large enough effect; inconclusive = small, poorly fitted or top-dose-only effect, or another doubt; inactive = no such curve, though single readings can be large; an effect the other way counts as inactive or inconclusive. Potency is read from the fitted curve at half-maximal effect.

SMILES	FLuc modulator	SMN2 splice enh	ELG1 genotoxic	NPC1 prom act	ELG1 DNA repair	Rab9 prom act
C[C@H]1Cc2c(COc3ccccc3)nc3c(c2CO1)CN(S(=O)(=O)c1ccc(Cl)c2nonc12)CC3	.	-1%[9.22 µM]	.	.	.	.
Cc1nc(-c2ccc(Cl)cc2)sc1C1(C)CC(c2ccc(F)cc2)=NO1 (centres undefined)	?	.	12%	14%	?	6%
CCN1C(=O)/C(=C/C=C2/SCCN2C)SC1=S	0.85µM*	?	?	0.45µM*	?	0.45µM*
O=C(NCCc1ccccc1Cl)c1cc2ccccn2n1	12µM*	.	.	.	.	.
CCC(=O)Nc1ccc(NC(=O)c2cccc(OC)c2)nc1	11µM*	11µM*	?	?	?	2.2µM*
CCn1nc(C)c2c(-c3ccccc3)cc(=O)n(C(C)C(=O)NCc3ccccc3OC)c21 (centres undefined)	-15%	.	.	.	.	.
CC(=O)Nc1ccc(OCC(=O)Nc2ccc(Cl)c(S(=O)(=O)N3CCOCC3)c2)cc1	.	.	-10%	.	5.8µM*	.
CC(C)Oc1ccc(CNC(=O)c2ccc(NC(=O)N3CCSc4ncccc43)cc2)cc1	-5%	.	.	.	.	.
O=C(N/N=C/c1ccccn1)c1ccc([N+](=O)[O-])cc1	19µM*	4%	9%	-2%	?	5%
COc1cc(-c2ccno2)ccc1S(=O)(=O)N1CCN(c2ccc(F)cc2)CC1	0%	.	.	.	.	.
COc1ccccc1-c1cc(-c2ccccc2)nc(=O)[nH]1	0%	.	1%	1%	0%	-2%
C=C(C)CNC(=S)Nc1cccc(S(=O)(=O)NC2=NCCC2)c1	-1%	-9%	2%	0%	-8%	1%
CCCCNc1nc(C)nc2c1nc(-c1ccccc1)n2CC1CCCN1CC (centres undefined)	.	-9%	.	.	.	.
COc1ccc(NC(=O)CCSc2nc(-c3ccco3)cc(C(F)(F)F)n2)cc1	0%	-7%	.	.	.	.
O=C(Nc1cccc(NC(=O)c2ccc(F)cc2)c1)c1ccc(F)cc1	-2%	.	7%	1%	1%	14%
Cc1ccc(C(=O)Nc2ccc(O)cc2C(=O)O)cc1	11µM*	-3%	-5%	-4%	4%	-1%
CCN1C(=O)C(=O)N(CC(=O)c2cc(C)n(C3CC3)c2C)C1=O	?	.	13%	?	?	?
CCc1ccc(S(=O)(=O)Nc2ccc3[nH]c(=O)sc3c2)cc1	-17%	.	.	.	.	.
CCOC(=O)N/N=C/c1cn(CCCOc2ccccc2)c2ccccc12	0%	-49%	-3%	?	?	?
CC(C)Cc1csc(NC(=O)c2ccc(Br)cc2)c1C(=O)O	27µM*	.	-8%	2%	8%	13%
COc1ccc(C(=O)NCCOc2ccccc2Cl)c(OC)c1OC	15µM*	.	15µM*	4.5µM*	?	3.2µM*
CCN(CC)CCNC(=O)c1ccc(NC(=O)c2cn(-c3ccccc3)nc2-c2cccs2)cc1	8.5µM*	-113%	-11%	1%	-13%	-2%
COc1ccc(NC(=O)c2cc3c(-c4ccc(OC)c(OC)c4)nn(C)c3s2)cc1OC	11µM*	4%	-2%	0%	1.6µM*	-1%
O=C(c1cc2cc(F)ccc2[nH]1)N1CCc2ccccc21	?	.	?	4µM*	?	3.5µM*
COc1cccc(OC)c1C(=O)Nc1nc(-c2ccccc2)cs1	1%	.	-2%	-8%	-11%	-5%
SMILES	FLuc modulator	SMN2 splice enh	ELG1 genotoxic	NPC1 prom act	ELG1 DNA repair	Rab9 prom act
O=[N+]([O-])c1cccc(-c2noc(-c3cccs3)n2)c1	2.7µM*	.	15µM*	3.5µM*	?	2.5µM*
Cc1ccccc1NC(=O)c1ccc2c(O)c(S(=O)(=O)c3ccccc3)c(=O)[nH]c2c1	?	.	0%	-3%	5%	-2%
Cc1ccc(NC(=S)NNc2ncc(C(F)(F)F)cc2Cl)c(C)c1	6%	-28%	-16%	0%	21µM*	-1%
CSc1cccc(NC(=O)Cn2cccc2)c1	-2%	-6%	-2%	3%	-11%	-2%
COc1ccccc1/C=N/N1C(=O)C2C3C=CC(CC3)C2C1=O (centres undefined)	?	-30%	10%	-6%	-16%	-3%
CC1=C(C(=O)Nc2ccccc2)C(c2ccccn2)n2nc(SCc3ccccc3Cl)nc2N1 (centres undefined)	-1%	-4%	.	.	.	.
COc1ccc(CN(C)c2ncnc3sccc23)c(OC)c1OC	-3%	.	-4%	-26%	9.2µM*	-17%
CCS(=O)(=O)Nc1cc(-c2nc3cccnc3s2)ccc1C	9.5µM*	11µM*	2.9µM*	3.5µM*	?	24%
O=C(Cc1ccc(-c2ccccc2)cc1)OCC(=O)N1CCCC1=O	21µM*	1%	0%	-1%	12%	17%
Cc1ccccc1NC(=O)c1ccc(OCC(=O)Nc2ccccc2F)cc1	4%	-7%	-7%	-1%	-9%	-1%
CCN=C(Nc1ccc2c(c1)OCO2)SC1CC(=O)N(c2ccccc2F)C1=O (centres undefined)	0%	-6%	-2%	-1%	-25%	0%
COc1ccccc1NC(=O)N(Cc1ccco1)Cc1cc2c(C)ccc(C)c2[nH]c1=O	?	-11%	-7%	-2%	5.2µM*	0%
CN(C)c1ccnc(-c2ccccc2C(F)(F)F)n1	.	-2%	.	.	.	.
CCOc1ccc2c(c1)c(=O)c(C(=O)c1ccc3c(c1)OCO3)cn2Cc1ccc(F)cc1	2%	-5%	.	.	.	.
COc1ccc(-c2noc(CCC(=O)NCCc3ccccc3)n2)cc1	-18%	.	-3%	1%	?	2%
O=c1c([N+](=O)[O-])c(N2CCOCC2)c2ccccc2n1Cc1ccccc1	-3%	.	-5%	-5%	-5%	-7%
Cc1cccc(NC(=O)CSc2nc3c(oc4ccccc43)c(=O)n2-c2ccccc2)c1C	-7%	1%	.	.	.	.
CC(=O)c1cccc(NC(=S)NC(=O)c2cccc(Cl)c2)c1	21µM*	?	?	?	?	3.5µM*
O=C(CNC(=O)c1ccccc1F)N/N=C/c1cc(Br)ccc1OCc1ccccc1	-1%	12%	-2%	2%	8.2µM*	13%
